Experimental findings from PubChem BioAssay are described below.

Values joined by “and” are separate entries in the source; they are usually repeats but may differ in a detail not shown here. Equal values may be shown once. Active and inactive are the calls of the source.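 The calls were made as follows, unless noted: active = thallium flux through the channel raised or lowered by more than 3 SD from vehicle-only wells, actives on both sides; inactive = the rest.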

Assay [1] can be described thus: P. berghei load reduction in hepatocytes – cell-based, HepG2, luciferase luminescence, HepG2 viability, primary screen (AID 624349; in the data active = parasite load remaining mostly below about 12%, no sharp cut-off; inactive = mostly above about 10%;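 also: 100% = mean of DMSO negative control wells on the same plate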). To be noted: P. berghei liver stage in HepG2, luciferase luminescence, concentration not given here; parasite load remaining: stronger effect = lower value; viability: measured here: HepG2 viability without parasites.
Assay [2] in a line: signal quenchers or enhancers, Cy5 substrate/SSB – biochemical, NIH Clinical Collection, E. coli SSB, artefact control for HCV NS3 helicase inhibitor project (AID 743268; call rule not given here). As to conditions: Cy5-oligo bound E. coli SSB, fluorescence interference.
The test system of assay [3] is Hepatitis C virus NS3 helicase. Put plainly: blockers of NS3h binding to DNA – biochemical, fluorescence polarization, NIH Clinical Collection, primary screen (AID 743270; call rule not given here). To be noted: NS3 helicase binding to Cy5-dT15 DNA, stronger effect = higher value, concentration not given here. Background: Fluorescence polarisation rises when a labelled molecule tumbles more slowly, as on binding a larger partner.

Assay [4] addresses Single-stranded DNA-binding protein (Escherichia coli (strain K12)) (UniProt P0AGE0). Put plainly: SSB-ssDNA binding inhibitors – biochemical, fluorescence polarization, NIH Clinical Collection, counter-screen for HCV NS3 helicase inhibitor project (AID 743271; in the data active = inhibition above about 28%). To be noted: E. coli SSB-DNA binding, stronger effect = higher value, concentration not given here.
Assay [5] is described as follows: compounds distorting NS3 helicase fluorescence signal – biochemical, NIH Clinical Collection, artefact control for HCV NS3 helicase inhibitor project (AID 743272; call rule not given here;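 also: HCV NS3 helicase with a Cy5 labelled single stranded DNA probe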). To be noted: fluorescence interference counterscreen, HCV NS3 helicase assay; stronger effect = lower value. In general terms: A counterscreen serves to expose hits that act by an unwanted route or on another target.

The nature of assay [6]: viability loss with induced miR-34 in A549 – imaging, A549 dox-inducible miR-34, nuclei and caspase counts, primary screen (AID 1347080;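 active = compounds whose cell count with miR-34 switched on is under 0.7 times the count with it off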). As to conditions: A549 miR-34 inducible, Hoechst nuclei count, 48 h.
Assay [7] is described as follows: MELAS cybrid and Rieske KO viability enhancers – cell-based, MELAS cybrids, Rieske KO mouse fibroblasts, CellTiter-Glo, primary screen (AID 1508586;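 active = mean z-score across replicates of 1.96 or higher in either the MELAS or the Rieske mutant cell line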;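 also: z relative to plate mean and SD of compound and empty wells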). As to conditions: low glucose.
The nature of assay [8]: galactose survival enhancers in mitochondrial complex I cybrids – cell-based, galactose medium, ATP luminescence, primary screen (AID 1645843;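 active = z-score of at least 1.8 in each of two replicates, scored against plate mean and spread of sample wells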;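 also: positive z means more ATP and so rescue of galactose-driven cybrid death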). As to conditions: complex I mutant cybrid cells, 72 h, stronger effect = higher value.
The test system of another assay is F380Y. Briefly: BK channel mutant inhibitors and activators – cell-based, U2OS BacMam, thallium flux, beta subunits, selectivity assay, profiling panel (AID 1259406).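 Also: initial slope of Thallos dye fluorescence rise after thallium is added; log ratio against the mean of 0.3% DMSO vehicle wells on the same plate.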 As to conditions: U2OS BacMam BK variants, at 30 µM.
The test system of the next assay is F380Y/beta1. The description is as above. As to conditions: U2OS BacMam BK variants, at 30 µM.
The next assay has as its system F380Y/beta2Delta. The description is as above. To be noted: U2OS BacMam BK variants, at 30 µM.
For another assay, the system named is F380Y/beta4. Described as above. To be noted: U2OS BacMam BK variants, at 30 µM.
Assay [9] deals with Calcium-activated potassium channel subunit alpha-1 (Homo sapiens) + Leucine-rich repeat-containing protein 26 (Homo sapiens) (UniProt Q12791+Q2I0M4). The assay is described as above. To be noted: U2OS BacMam BK variants, F380Y/Slo1WT/gamma1, at 30 µM.
Chain of Calcium-activated potassium channel subunit alpha-1 (Homo sapiens) + Leucine-rich repeat-containing protein 26 (Homo sapiens) (Q2I0M4 whole entry, looked up, one chain of several): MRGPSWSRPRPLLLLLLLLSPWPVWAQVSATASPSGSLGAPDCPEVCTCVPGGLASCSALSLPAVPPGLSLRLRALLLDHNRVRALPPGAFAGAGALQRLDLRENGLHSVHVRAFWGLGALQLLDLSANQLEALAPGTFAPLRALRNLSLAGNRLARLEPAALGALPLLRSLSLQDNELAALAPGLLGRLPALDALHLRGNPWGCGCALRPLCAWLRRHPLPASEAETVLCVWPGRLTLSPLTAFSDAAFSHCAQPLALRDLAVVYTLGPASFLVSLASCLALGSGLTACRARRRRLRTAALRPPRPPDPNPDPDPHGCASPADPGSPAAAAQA
In the next assay the test system is R275C. The assay is described as above. To be noted: U2OS BacMam BK variants, at 30 µM.
The next assay concerns R275C/beta1. The assay is described as above. To be noted: U2OS BacMam BK variants, at 30 µM.
The next assay concerns R275C/beta2Delta. The assay is described as above. As to conditions: U2OS BacMam BK variants, at 30 µM.
The next assay relates to R275C/beta4. The description is as above. To be noted: U2OS BacMam BK variants, at 30 µM.
A further assay has as its system R275C/Slo1WT/beta2. The description is as above. To be noted: U2OS BacMam BK variants, at 30 µM.
Assay [10] concerns Neuropilin-2 / VEGF-C interaction (human). Put plainly: small molecules blocking Neuropilin-2/VEGF-C interaction – biochemical, microplate binding format, z-score (AID 743281; call rule not given here). As to conditions: microplate NRP2/VEGF-C binding assay; stronger effect = lower value.
The nature of assay [11]: modulation of C. elegans fzo-1 (AID 1259413; call rule not given here;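 also: fzo-1 mutant C. elegans worms in liquid wells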). As to conditions: C. elegans fzo-1 modulator screen, mean read-out; stronger effect = higher value.
[12] abbreviates: stronger effect = lower value, cell number ratio, induced over uninduced.
Setting [13] is: measured here: relative caspase fold change +Dox/-Dox.
The mark [14] stands for this setting: measured here: total cells with miR-34 induction, stronger effect = lower value.
Setting [15] is: measured here: total cells without miR-34 induction.
[16] abbreviates: MELAS cybrid survival, CellTiter-Glo 48 h, stronger effect = higher value.
[17] abbreviates: Rieske KO mouse fibroblast survival, CellTiter-Glo 72 h.

As to `C[C@]12CC3CC(N)(C1)C[C@@](C)(C3)C2`, the parasite load remaining in [1] is 113% (inactive) and 58.5% (inactive). The viability in assay [1] is 85.8% and 102%. Further, the fluorescence ratio is 1.06 (inactive) in assay [2] and 0.95 (inactive) in assay [5]. The figures for the inhibition in assay [3] and in assay [4] were 0.4% (inactive) and -0.87% (inactive), respectively. Further, the fold change in assay [6] (setting [12]) was 0.918 (inactive) and 0.871 (inactive); in assay [6] (setting [13]), 1.34 and 1.17. Further, the cell count is 9680 and 10100 in [6] (setting [14]); 10500 and 11600 in assay [6] (setting [15]). Also, the z-score in assay [7] (setting [16]) is -0.593 (inactive); in [7] (setting [17]), -0.282; in [8], -0.375 (inactive) and -0.275 (inactive). Further, the log fold change Tl+ flux is -0.00548 (inactive) with F380Y; -0.0368 (inactive) in the assay with F380Y/beta1; 0.033 (inactive) with F380Y/beta2Delta; 0.0342 (inactive) with F380Y/beta4; -0.0162 (inactive) in assay [9]; 0.0086 (inactive) in the assay with R275C. The log fold change Tl+ flux in the assay with R275C/beta1 was -0.0112 (inactive); in the assay with R275C/beta2Delta, -0.0288 (inactive); in the assay on R275C/beta4, -0.00234 (inactive); with R275C/Slo1WT/beta2, -0.0124 (inactive).
On to `CC(C(O)c1ccc(O)cc1)N1CCC(Cc2ccccc2)CC1` (configuration not stated), for which the figures for the fluorescence ratio in assay [2] and in [5] were 1.03 (inactive) and 0.98 (inactive), respectively. The inhibition in assay [3] is -6.73% (inactive); in [4] it was -4.72% (inactive). The z-score in assay [10] was -0.156 (inactive); in assay [7] (setting [16]), -0.121 (inactive) and -0.969 (inactive) and -0.489 (inactive); in [7] (setting [17]), -0.18 and -0.279 and 1.18; in assay [8], -1.16 (inactive) and -1.04 (inactive) and -0.25 (inactive). For the same molecule, in assay [11], the mean signal was 233 (inactive). For the same molecule, the log fold change Tl+ flux with F380Y was 0.0449 (inactive); in the assay with F380Y/beta1, -0.0111 (inactive); with F380Y/beta2Delta, 0.00326 (inactive); in the assay with F380Y/beta4, 0.0228 (inactive); in assay [9], -0.0962 (active); in the assay on R275C it was -0.193 (active). In addition, the log fold change Tl+ flux in the assay with R275C/beta1 is -0.0365 (inactive); in the assay on R275C/beta2Delta it was -0.218 (active); in the assay with R275C/beta4, -0.0303 (inactive); with R275C/Slo1WT/beta2, 0.00646 (inactive).
For `O=C(O)COCCN1CCN([C@H](c2ccccc2)c2ccc(Cl)cc2)CC1`, the parasite load remaining in [1] was 91.6% (inactive). For the same molecule, in assay [1], the viability worked out at 73.9%. In addition, the z-score in assay [10] was -0.677 (inactive). For the same molecule, the mean signal in assay [11] is 261 (inactive). The log fold change Tl+ flux in the assay on F380Y is 0.0476 (inactive); in the assay on F380Y/beta1, 0.0381 (inactive); with F380Y/beta2Delta, 0.0598 (inactive); with F380Y/beta4, -0.027 (inactive); in [9], 0.0629 (inactive); with R275C, -0.011 (inactive). Moreover, the log fold change Tl+ flux was 0.122 (active) in the assay on R275C/beta1, 0.083 (inactive) in the assay on R275C/beta2Delta, 0.0472 (inactive) with R275C/beta4 and 0.0404 (inactive) in the assay on R275C/Slo1WT/beta2.
As for `C[n+]1ccccc1C=NO`, in assay [1], the parasite load remaining is 51.7% (inactive). For the same molecule, in assay [1], the viability was determined as 127%. The results for the fold change in [6] (setting [12]) and in [6] (setting [13]) were 0.861 (inactive) and 4.73, respectively. Further, the values for the cell count in assay [6] (setting [14]) and in [6] (setting [15]) were 11500 and 13300, respectively. Further, the log fold change Tl+ flux in the assay with F380Y was -0.0173 (inactive); in the assay with F380Y/beta1, 0.0118 (inactive); in the assay on F380Y/beta2Delta, -0.00109 (inactive); in the assay with F380Y/beta4, -0.0377 (inactive); in assay [9], -0.000474 (inactive); with R275C, -0.00984 (inactive). Also, the log fold change Tl+ flux was 0.0135 (inactive) with R275C/beta1, 0.00623 (inactive) in the assay on R275C/beta2Delta, -0.0487 (inactive) in the assay with R275C/beta4 and -0.0159 (inactive) in the assay on R275C/Slo1WT/beta2.

For orientation: viability means a read-out of living cells in per cent, often relative to untreated cells. A word on the inhibition: it is the drop in the measured response relative to a control, in per cent.
